For 13 compounds, outcome and AC50 results are on record in PubChem BioAssay (EPA / NIEHS).

Settings in all cases: mRNA level, 48 h; actives raise or lower the signal
Read-out in experiment [1]: Hypoxia-inducible factor 1-alpha (Homo sapiens) (UniProt Q16665)
The experiment is described as follows: LTEA_HepaRG_HIF1A: Life Technologies and Expression Analysis (LTEA) Assay for Hypoxia-inducible factor 1 (HIF1A) Trancription factor using HepaRG (AID 2283503).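 Note: HIF1A transcript by TaqMan qRT-PCR normalized to ACTB GAPDH and POLR2A.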 The method in brief: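 HepaRG, 48 h exposure, 8-pt half-log series from 100 uM, 0.5% DMSO vehicle, duplicates. Readout: HIF1A transcript by qRT-PCR (Fluidigm array), housekeeping-normalised. Bidirectional curve fit vs DMSO baseline.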

Read-out in experiment [2]: 3-Hydroxy-3-Methylglutaryl-CoA Synthase 2 (HMGCS2), HMGCS2 (gene 3158)
In words: LTEA_HepaRG_HMGCS2: Life Technologies and Expression Analysis (LTEA) Assay for 3-Hydroxy-3-Methylglutaryl-CoA Synthase 2 (HMGCS2) using HepaRG (AID 2283504). The essentials:
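qRT-PCR read-out of HMGCS2 transcript, normalised to three housekeeping genes, in HepaRG cells after 48 h chemical exposure. Eight-point curves from 100 uM, half-log dilutions, 0.5% DMSO vehicle; gain or loss fitted relative to DMSO baseline.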

Read-out in a further experiment: HGF (gene 3082)
The experiment is described as follows: LTEA_HepaRG_HGF: Life Technologies and Expression Analysis (LTEA) Assay for Hepatocyte Growth Facto (HGF) using HepaRG (AID 2283505). The essentials:
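HepaRG, 48 h dosing, 8-pt half-log series from 100 uM in 0.5% DMSO, duplicates. Readout: TaqMan qRT-PCR of HGF mRNA, housekeeping-normalized; bidirectional curve fit vs DMSO baseline.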

Read-out in experiment [3]: Insulin Like Growth Factor 1 (IGF1), IGF1 (gene 3479)
In words: LTEA_HepaRG_IGF1: Life Technologies and Expression Analysis (LTEA) Assay for Insulin Like Growth Factor 1 (IGF1) using HepaRG (AID 2283506). The essentials:
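Using human HepaRG liver cells, IGF1 transcript induction or suppression is measured 48 h after dosing across eight concentrations capped at 100 uM. Values derive from bidirectional concentration-response fitting with DMSO as baseline.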

Read-out in experiment [4]: Intercellular Adhesion Molecule 1 (ICAM1), ICAM1 (gene 3383)
In words: LTEA_HepaRG_ICAM1: Life Technologies and Expression Analysis (LTEA) Assay for Intercellular Adhesion Molecule 1 (ICAM1) using HepaRG (AID 2283507). The method in brief:
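HepaRG, 48 h exposure, 8-pt half-log series from 100 uM, 0.5% DMSO vehicle, duplicates. Readout: TaqMan qRT-PCR mRNA, housekeeping-normalized (ACTB/GAPDH/POLR2A). Bidirectional curve fit vs DMSO baseline.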

Read-out in experiment [5]: Insulin-like growth factor-binding protein 1 (IGFBP1), IGFBP1 (gene 3484)
The experiment is described as follows: LTEA_HepaRG_IGFBP1: Life Technologies and Expression Analysis (LTEA) Assay for Insulin-like growth factor-binding protein 1 (IGFBP1) using HepaRG (AID 2283508). The essentials:
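qRT-PCR mRNA read-out (TaqMan, Fluidigm array), normalised to three housekeeping genes; HepaRG cells, 48 h exposure, 8-pt half-log series from 100 uM, 0.5% DMSO vehicle; bidirectional curve fit vs DMSO baseline.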

Read-out in experiment [6]: Interleukin 6 (IL6), IL6 (gene 3569)
The experiment is described as follows: LTEA_HepaRG_IL6: Life Technologies and Expression Analysis (LTEA) Assay for Interleukin 6 (IL6) using HepaRG (AID 2283509). The method in brief: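 HepaRG cells exposed in duplicate for 48 h to eight half-log concentrations, top 100 uM, in 0.5% DMSO serum-free induction medium. mRNA measured by qRT-PCR, normalized to ACTB, GAPDH and POLR2A. Bidirectional fit versus DMSO.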

Read-out in experiment [7]: Interleukin 6 Receptor (IL6R), IL6R (gene 3570)
The experiment is described as follows: LTEA_HepaRG_IL6R: Life Technologies and Expression Analysis (LTEA) Assay for Interleukin 6 Receptor (IL6R) using HepaRG (AID 2283510).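 For AC50: differentiated human HepaRG liver cells in serum-free induction medium.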 The essentials: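 Concentration-response in human liver HepaRG cells: eight concentrations from 100 uM downward by half-logs, 48 h exposure, 0.5% DMSO vehicle. IL6R mRNA change measured by qRT-PCR and fitted in both directions relative to vehicle.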

Read-out in experiment [8]: Potassium channel subfamily K member 1 (KCNK1), KCNK1 (gene 3775)
In words: LTEA_HepaRG_KCNK1: Life Technologies and Expression Analysis (LTEA) Assay for Potassium channel subfamily K member 1 (KCNK1) using HepaRG (AID 2283511). The method in brief: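 Differentiated HepaRG cells, 48 h exposure in serum-free induction medium with 0.5% DMSO; 8 concentrations, half-log from 100 uM, duplicate. KCNK1 mRNA by qRT-PCR, normalized to ACTB, GAPDH, POLR2A; bidirectional fit vs DMSO.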

Read-out in experiment [9]: Keratin 19 (KRT19), KRT19 (gene 3880)
In words: LTEA_HepaRG_KRT19: Life Technologies and Expression Analysis (LTEA) Assay for Keratin 19 (KRT19) using HepaRG (AID 2283512). The method in brief: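 HepaRG, 48 h chemical exposure, 8-pt half-log CRC from 100 uM, 0.5% DMSO vehicle, duplicates. Readout: TaqMan qRT-PCR of KRT19 mRNA, housekeeping-normalized (ACTB/GAPDH/POLR2A). Bidirectional fit vs DMSO baseline.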

The structures appear in SMILES notation. Activity calls are given as the source filed them. Rule for the calls: active = hit-call score of the fitted dose curve at least 0.9, where 1 is the maximum; inactive = score below 0.9.

Hypoxia-inducible factor 1-alpha (Homo sapiens), sequence (Q16665 whole entry, looked up): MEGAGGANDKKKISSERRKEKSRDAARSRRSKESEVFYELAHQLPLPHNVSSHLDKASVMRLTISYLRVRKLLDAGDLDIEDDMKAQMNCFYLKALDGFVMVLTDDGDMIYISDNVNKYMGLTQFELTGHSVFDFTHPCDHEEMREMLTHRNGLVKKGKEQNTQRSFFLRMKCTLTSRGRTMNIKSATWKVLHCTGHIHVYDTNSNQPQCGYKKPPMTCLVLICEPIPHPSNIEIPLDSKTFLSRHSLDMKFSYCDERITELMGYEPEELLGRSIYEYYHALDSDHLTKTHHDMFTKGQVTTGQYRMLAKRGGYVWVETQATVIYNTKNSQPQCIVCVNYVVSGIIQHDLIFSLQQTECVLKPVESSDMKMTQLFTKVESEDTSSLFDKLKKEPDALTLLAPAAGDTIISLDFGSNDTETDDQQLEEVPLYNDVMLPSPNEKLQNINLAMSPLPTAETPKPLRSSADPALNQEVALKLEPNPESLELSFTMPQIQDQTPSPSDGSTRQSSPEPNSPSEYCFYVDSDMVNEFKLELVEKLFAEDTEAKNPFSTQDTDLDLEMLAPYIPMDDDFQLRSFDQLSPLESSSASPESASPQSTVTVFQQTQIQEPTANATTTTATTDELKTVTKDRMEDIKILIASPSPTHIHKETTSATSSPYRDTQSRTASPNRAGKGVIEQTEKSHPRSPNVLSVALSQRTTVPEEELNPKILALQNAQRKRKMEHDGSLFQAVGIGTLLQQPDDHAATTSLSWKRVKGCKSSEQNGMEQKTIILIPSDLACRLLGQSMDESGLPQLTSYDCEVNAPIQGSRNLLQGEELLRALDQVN

Turning to `CCN(CC)CCO`, the call (in [1]; in experiment [2]; with HGF (gene 3082); in experiment [3]; in experiment [4]; in experiment [5]) was inactive. Further, the outcome in experiment [6], in experiment [7], in experiment [8] and in experiment [9] was inactive.

Turning to `CCC12COCN1COC2`, the outcome (in [1]; in experiment [2]; with HGF (gene 3082); in experiment [3]; in [4]; in [5]) was inactive. For the same compound, the compound was called inactive in experiment [6], in experiment [7], in [8] and in [9].

Take `[As]#[In]`: the result (in experiment [1]; in experiment [2]; with HGF (gene 3082); in experiment [3]; in [4]; in experiment [5]) was inactive. The compound was classed as inactive in [6], in experiment [7], in experiment [8] and in experiment [9].

`Clc1ccc(C(c2ccc(Cl)cc2)C(Cl)Cl)cc1`: the result (in experiment [1]; in experiment [2]; with HGF (gene 3082); in experiment [3]; in experiment [4]; in [5]) was inactive. For the same compound, the call in [6], in [7], in [8] and in experiment [9] was inactive.

For `c1ccc(C2CO2)cc1` (stereo not given), the result (in experiment [1]; in experiment [2]; with HGF (gene 3082); in [3]; in [4]; in [5]) was inactive. The outcome in experiment [6], in [7], in [8] and in experiment [9] was inactive.

For the compound `CCCSC(=O)N(CCC)CCC`, the result (in experiment [1]; in experiment [2]; with HGF (gene 3082); in [3]; in experiment [4]; in experiment [5]) was inactive. The compound was classed as inactive in [6], in experiment [7], in experiment [8] and in [9].

Regarding `CN(C)c1ccc(C(=O)c2ccc(N(C)C)cc2)cc1`, the compound was called inactive (in experiment [1]; in experiment [2]; in the experiment with HGF (gene 3082); in experiment [3]; in experiment [4]; in [5]). The call in [6], in experiment [7] and in [8] was inactive. In experiment [9], the AC50 is 13.5 µM (active).

In the case of `Clc1ccccc1Cl`, the compound was classed as inactive (in experiment [1]; in [2]; with HGF (gene 3082); in experiment [3]; in experiment [4]; in experiment [5]). Besides, the call in [6], in experiment [7], in [8] and in experiment [9] was inactive.

Take `CCC[CH2][Sn]([Cl])([CH2]CCC)[CH2]CCC`: the half-maximal activity concentration (AC50) in [1] is 2.07 µM (active); in [2], 1.24 µM (active); with HGF (gene 3082), 50 µM (active); in experiment [3], 4.72 µM (active); in [5] it was 2.29 µM (active); in [6] it was 2.73 µM (active). For the same compound, the figures for the concentration at half-maximal activity (AC50) in experiment [7], in experiment [8] and in [9] were 50 µM (active), 2.85 µM (active) and 0.297 µM (active), respectively. The call in [4] was inactive.

Turning to `CCCCOC(=O)c1ccccc1C(=O)OCc1ccccc1`, the outcome (in experiment [1]; in experiment [2]; with HGF (gene 3082); in experiment [3]; in [4]; in experiment [5]) was inactive. Moreover, the compound was classed as inactive in [6], in [7], in [8] and in experiment [9].

As for `Nc1ccc(N=Nc2ccccc2)cc1`, the call (in [1]; in the experiment with HGF (gene 3082); in experiment [5]; in experiment [6]; in experiment [8]) was inactive. Besides, the concentration at half-maximal activity (AC50) in experiment [2] is 24.6 µM (active); in experiment [3], 12.8 µM (active); in [4], 30.9 µM (active); in experiment [7], 13 µM (active); in [9], 50 µM (active).

In the case of `c1ccc2c(c1)-c1cccc3cccc-2c13`, the result (in experiment [1]; in experiment [2]; with HGF (gene 3082); in [3]; in experiment [4]; in experiment [5]) was inactive. Moreover, the call in experiment [6], in [7], in experiment [8] and in [9] was inactive.

Turning to `CS(=O)(=O)NC(=O)c1cc(Oc2ccc(C(F)(F)F)cc2Cl)ccc1[N+](=O)[O-]`, the compound was called inactive (in experiment [1]; with HGF (gene 3082); in experiment [3]; in experiment [4]; in experiment [5]; in [6]). Further, the result in experiment [7], in experiment [8] and in [9] was inactive. Besides, in experiment [2], the half-maximal activity concentration (AC50) is 7.76 µM (active).

By AC50 is commonly meant the concentration at which the activity in the assay is half-maximal.
